In the supplement of paper PMC6089552:
The whole screen tested about 3,200 compounds, of which about 300 (9.4%) showed activity. For the sample, actives were picked, then their nearest neighbours and some compounds at random.

Tested on: A673/TR/shEF
Test: cell viability (LOESS-normalised, relative to median of negative controls) (log2 ratio); higher = more viable cells (less compound effect), active = hit call of the paper (over 3 MAD below the median)
Conditions: treatment time: 72 h
Summary of the method: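 A673/TR/shEF Ewing sarcoma cells were plated at 1,500 per well in 384-well plates and cultured with or without doxycycline, added 24 h before compounds, to induce EWS-FLI1 shRNA knockdown. Library compounds at two or more concentrations, alongside DMSO controls, were applied for three days. Cell viability was measured by CellTiter-Glo luminescence on an Envision reader. Readings were LOESS-corrected per plate, divided by the median of negative controls and log2-transformed, and hits were wells lying at least three median absolute deviations from the median of all screened wells.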

[1] = 0.25 µM, library screen: screen1, EWS-FLI1 expression: high (no doxycycline)
[2] = 0.25 µM, library screen: screen1, EWS-FLI1 expression: low (doxycycline-induced shRNA knockdown)
[3] = 2.5 µM, library screen: screen1, EWS-FLI1 expression: high (no doxycycline)
[4] = 2.5 µM, library screen: screen1, EWS-FLI1 expression: low (doxycycline-induced shRNA knockdown)
[5] = 0.103 µM, library screen: screen3, EWS-FLI1 expression: high (no doxycycline)
[6] = 0.103 µM, library screen: screen3, EWS-FLI1 expression: low (doxycycline-induced shRNA knockdown)
[7] = 0.25 µM, library screen: screen2, EWS-FLI1 expression: high (no doxycycline)
[8] = 0.25 µM, library screen: screen2, EWS-FLI1 expression: low (doxycycline-induced shRNA knockdown)
[9] = 0.308 µM, library screen: screen3, EWS-FLI1 expression: high (no doxycycline)
[10] = 0.308 µM, library screen: screen3, EWS-FLI1 expression: low (doxycycline-induced shRNA knockdown)
[11] = 0.926 µM, library screen: screen3, EWS-FLI1 expression: high (no doxycycline)
[12] = 0.926 µM, library screen: screen3, EWS-FLI1 expression: low (doxycycline-induced shRNA knockdown)
[13] = 2.5 µM, library screen: screen2, EWS-FLI1 expression: high (no doxycycline)
[14] = 2.5 µM, library screen: screen2, EWS-FLI1 expression: low (doxycycline-induced shRNA knockdown)
[15] = 2.8 µM, library screen: screen3, EWS-FLI1 expression: high (no doxycycline)
[16] = 2.8 µM, library screen: screen3, EWS-FLI1 expression: low (doxycycline-induced shRNA knockdown)
[17] = 8.3 µM, library screen: screen3, EWS-FLI1 expression: high (no doxycycline)
[18] = 8.3 µM, library screen: screen3, EWS-FLI1 expression: low (doxycycline-induced shRNA knockdown)
[19] = 25 µM, library screen: screen3, EWS-FLI1 expression: high (no doxycycline)
[20] = 25 µM, library screen: screen3, EWS-FLI1 expression: low (doxycycline-induced shRNA knockdown)
[21] = 0.025 µM, library screen: screen1, EWS-FLI1 expression: high (no doxycycline)
[22] = 0.025 µM, library screen: screen1, EWS-FLI1 expression: low (doxycycline-induced shRNA knockdown)
[23] = 25 µM, library screen: screen1, EWS-FLI1 expression: high (no doxycycline)
[24] = 25 µM, library screen: screen1, EWS-FLI1 expression: low (doxycycline-induced shRNA knockdown)

Measured: cell viability (log2)

COc1cccc(CN2CCN(Cc3c[nH]c4ccccc34)CC2)c1
inactive: [1] 0.11 | [2] 0.105 | [3] 0.138 | [4] 0.0572

CNC[C@H](O)c1ccc(O)c(O)c1
inactive: [5] 0.00528 | [6] 0.0495 | [1] 0.106 | [2] 0.0509 | [7] 0.169 | [8] 0.0474 | [9] 0.079 | [10] 0.091 | [11] 0.0631 | [12] 0.0893 | [3] 0.183 | [4] 0.209 | [13] 0.122 | [14] 0.099 | [15] 0.0488 | [16] 0.0524 | [17] -0.00361 | [18] 0.0638 | [19] 0.098 | [20] 0.00995

NCC(O)c1ccc(O)c(O)c1 (configuration not stated)
inactive: [8] 0.0558 | [13] 0.0351 | [14] -0.00208
active: [7] -0.177

NC[C@H](O)c1ccc(O)c(O)c1
inactive: [1] 0.152 | [2] -0.0124 | [7] 0.069 | [8] 0.102 | [3] 0.127 | [4] 0.154 | [13] 0.0755 | [14] 0.101

CS(=O)(=O)CCCCN=C=S
inactive: [1] 0.17 | [2] 0.115 | [3] 0.227 | [4] 0.0923

NS(O)(O)Cc1noc2ccccc12
inactive: [7] 0.153 | [8] 0.0786 | [13] 0.183 | [14] 0.124

O=C(c1cc(-c2ccccc2)nc2ccccc12)N1CCN(c2ccccc2)CC1
inactive: [1] 0.112 | [2] 0.0402 | [3] 0.113 | [4] 0.188

O=C(c1cc(-c2ccccc2)nc2ccccc12)N1CCCC1
inactive: [1] 0.0657 | [2] 0.0915 | [3] 0.129 | [4] -0.0754

CC1CN(C(=O)c2cc(-c3ccccc3)nc3ccccc23)CC(C)O1 (configuration not stated)
inactive: [3] 0.0982 | [4] 0.0382
active: [1] -2.9 | [2] -2.55

Cc1cccc(C)c1OCC(N)C(C)C (configuration not stated)
inactive: [7] 0.0355 | [8] -0.033 | [13] 0.0196 | [14] 0.00962

COc1cccc2c1CCC1CC(=O)CC[C@]21C (some centres not stated)
inactive: [1] 0.0982 | [2] 0.0827 | [3] 0.058 | [4] 0.11

OC[C@@H](O)[C@@H](O)C(O)[C@H](O)[C@@H](O)CO (some centres not stated)
inactive: [1] 0.0348 | [2] 0.0046 | [3] 0.138 | [4] 0.018

CC(C)NC[C@H](O)COc1cccc2ccccc12
inactive: [7] 0.141 | [8] 0.0581 | [13] 0.131 | [14] 0.11

CC(C)NCC(O)COc1cccc2ccccc12 (configuration not stated)
inactive: [1] 0.149 | [2] 0.0263 | [7] 0.19 | [8] 0.128 | [3] 0.146 | [4] -0.0491 | [13] 0.0197 | [14] 0.0681

C=CCc1ccccc1OCC(O)CNC(C)C (configuration not stated)
inactive: [1] 0.0845 | [2] 0.135 | [8] 0.0871 | [3] 0.0928 | [4] 0.0547 | [13] 0.0869 | [14] 0.156
active: [7] -0.203

CN1[C@@H]2CC[C@@H]1CC(OC(c1ccccc1)c1ccccc1)C2 (some centres not stated)
inactive: [1] 0.132 | [2] 0.107 | [7] 0.135 | [8] 0.0858 | [3] 0.0835 | [4] 0.0797 | [13] 0.114 | [14] 0.0926

O=C(CCCCCCC(=O)Nc1ccccc1)NO
active: [17] -1.12 | [18] -0.391 | [19] -2.67 | [20] -1.56
inactive: [5] 0.0138 | [6] 0.0808 | [7] 0.16 | [8] 0.101 | [9] 0.0409 | [10] 0.115 | [11] 0.0465 | [12] 0.156 | [13] 0.0836 | [14] 0.0743 | [15] -0.083 | [16] -0.944

O=C(Nc1ccccc1)Nc1ccccc1
inactive: [1] -0.0389 | [2] 0.0106 | [3] 0.0741 | [4] -0.00546

O=C(Cc1ccccc1)NO
inactive: [1] 0.111 | [2] 0.0668 | [3] 0.126 | [4] 0.0445

Cc1c2oc3c(C)ccc(C(=O)NC4C(=O)NC(C(C)C)C(=O)N5CCCC5C(=O)N(C)CC(=O)N(C)C(C(C)C)C(=O)OC4C)c3nc-2c(C(=O)NC2C(=O)NC(C(C)C)C(=O)N3CCCC3C(=O)N(C)CC(=O)N(C)C(C(C)C)C(=O)OC2C)c(N)c1=O (configuration not stated)
active: [1] -4.25 | [2] -4.25 | [3] -4.23 | [4] -4.26

COc1ccc(OC)c(CN2CCN(Cc3ccc([N+](=O)[O-])cc3)CC2)c1
inactive: [1] 0.0199 | [2] 0.014 | [3] -0.0107 | [4] 0.0533

O=C(O)c1cc2ccccc2[nH]1
inactive: [1] 0.123 | [2] 0.0929 | [3] 0.0969 | [4] 0.132

O=C(O)c1cc2cc(Cl)ccc2[nH]1
inactive: [1] 0.0631 | [2] -0.00653 | [3] 0.106 | [4] 0.0362

O=C(O)c1cc2cc(F)ccc2[nH]1
inactive: [1] 0.0776 | [2] -0.00933 | [8] 0.0925 | [3] 0.156 | [4] 0.00267 | [13] 0.154 | [14] 0.0908
active: [7] -0.173

Cn1cnnc1SCC(=O)N1c2ccccc2CCc2ccccc21
inactive: [1] 0.0935 | [2] 0.0627 | [3] 0.0921 | [4] 0.0613

C[C@@H](NC(=O)/C(C#N)=C/c1ccc(O)c(O)c1)c1ccccc1
inactive: [7] 0.139 | [8] -0.0177 | [13] 0.152 | [14] 0.00798

O=C(O)c1cc([N+](=O)[O-])ccc1NCCCc1ccccc1
inactive: [1] 0.00351 | [2] 0.0513 | [7] 0.0917 | [8] 0.092 | [3] -0.0108 | [4] 0.0086 | [13] 0.0503 | [14] 0.0316

N#C/C(=C\c1ccc(O)c(O)c1)C(=O)Nc1ccccc1
active: [3] -0.16 | [23] -0.692
inactive: [21] 0.188 | [22] -0.0571 | [1] 0.155 | [2] 0.0428 | [7] 0.0861 | [8] 0.0194 | [4] 0.0541 | [13] 0.105 | [14] 0.00853 | [24] 0.0298

O=C(O)Cc1ccc(O)c(O)c1
inactive: [7] 0.133 | [8] -0.00472 | [13] 0.0419 | [14] 0.108

N#C/C(=C\c1ccc(O)c(O)c1)C(=O)NCCCc1ccccc1
inactive: [7] 0.175 | [8] 0.0501 | [13] 0.049 | [14] 0.115

N#C/C(=C\c1ccc(O)c(O)c1)C(=O)NCc1ccccc1
active: [3] -0.573 | [4] -0.157 | [23] -0.423
inactive: [21] 0.245 | [22] 0.0652 | [1] 0.23 | [2] 0.104 | [7] 0.0885 | [8] 0.0797 | [13] 0.253 | [14] 0.0805 | [24] -0.0381

N#C/C(=C\c1ccc(O)c(O)c1)C(=O)NCCc1ccccc1
inactive: [7] 0.142 | [8] 0.0983 | [13] 0.163 | [14] 0.0697

CC(C)c1cc(/C=C(\C#N)C(=O)NCCCc2ccccc2)cc(C(C)C)c1O
active: [3] -0.147 | [23] -0.351
inactive: [21] 0.249 | [22] 0.00192 | [1] 0.255 | [2] -0.0227 | [4] 0.113 | [24] 0.147

C[C@H](NC(=O)/C(C#N)=C/c1ccc(O)c(O)c1)c1ccccc1
inactive: [7] 0.133 | [8] 0.0775 | [13] 0.118 | [14] 0.0876

CC(=O)O[C@H]1CC[C@@]2(C)C(CC[C@]3(C)C2C(=O)C=C2C4[C@@H](C)[C@H](C)CC[C@]4(C(=O)O)CC[C@]23C)C1(C)C (some centres not stated)
inactive: [1] 0.0834 | [2] -0.0467 | [3] 0.137 | [4] -0.0143

Cc1nnc(SCC(=O)N2c3cc(C)c(C)cc3-c3c(ssc3=S)C2(C)C)s1
inactive: [1] 0.0437 | [2] 0.1 | [3] 0.106 | [4] 0.371

COc1cc(CN2CCN(Cc3ccccc3Br)CC2)cc(OC)c1OC
inactive: [1] 0.141 | [2] 0.0128 | [3] 0.124 | [4] -0.0338

COCCCN1C(=O)C(=Cc2sccc2C)SC1=S
inactive: [1] 0.112 | [2] 0.0557 | [3] 0.117 | [4] -0.0013

CC1=C(C(=O)Nc2ccccc2Cl)C(c2ccc(F)cc2)NC(=S)N1 (configuration not stated)
inactive: [1] 0.0751 | [2] -0.00334 | [3] 0.0684 | [4] -0.0806

CC(=O)CCC(=O)O
inactive: [1] 0.109 | [2] -0.0377 | [3] 0.149 | [4] 0.116

Nc1ccccc1C(=O)CC(N)C(=O)O (configuration not stated)
inactive: [1] 0.119 | [2] 0.0475 | [3] 0.0296 | [4] 0.178

Clc1ccc(CSC(Cn2ccnc2)c2ccc(Cl)cc2Cl)cc1 (configuration not stated)
inactive: [1] 0.0547 | [2] -0.0713 | [3] 0.0724 | [4] -0.143

Clc1ccc(COC(Cn2ccnc2)c2ccc(Cl)cc2Cl)cc1 (configuration not stated)
inactive: [5] -0.00584 | [6] 0.0214 | [1] 0.00613 | [2] -0.0476 | [9] 0.00202 | [10] -0.00564 | [11] 0.0175 | [12] 0.0368 | [3] 0.0561 | [4] 0.0348 | [15] -0.113 | [16] 0.0131 | [17] -0.0802 | [18] 0.0353 | [20] -0.0458
active: [19] -0.429

Clc1ccc(COC(Cn2ccnc2)c2ccc(Cl)cc2Cl)c(Cl)c1 (configuration not stated)
inactive: [5] 0.0363 | [6] 0.054 | [1] 0.11 | [2] -0.0145 | [9] 0.0264 | [10] 0.0988 | [11] 0.0504 | [12] 0.0737 | [3] 0.143 | [4] 0.0636 | [15] 0.00663 | [16] 0.0754 | [17] -0.0261 | [18] 0.0596 | [19] -0.0834 | [20] 0.0583
